Our source for the efficacy, outcome and AC50 values is PubChem BioAssay (NCATS).

By AC50 is commonly meant the midpoint of the concentration-response curve, whichever way the signal moves.

Unmarked numbers belong to inactive results. For some of these results: Measured potencies and affinities stand elsewhere. The source made the active and inactive calls. The rule behind the calls is not given here.

The conditions of experiment [1]: Ebola virus entry assay, green fluorescence channel.
The conditions of experiment [2]: Ebola virus entry assay, ratio channel.
The conditions of experiment [3]: Ebola virus entry assay, green channel fluorescence.
The conditions of experiment [4]: Ebola virus entry assay, reporter ratio channel; AC50: Channel type: primary unless noted; outcome: Channel type: primary unless noted.
Throughout, for efficacy: 0% is about no effect.

In the case of `CC(=O)[C@H]1CC[C@H]2[C@@H]3C=CC4=CC(=O)CC[C@@]4(C)[C@@H]3CC[C@]12C`, in experiment [1], the efficacy is 16%. The result in experiment [2], in experiment [3] and in experiment [4] was inactive.

For `O=C(CCOCCOCCOCCOCCC(=O)Nc1c(I)cc(I)c(C(=O)O)c1I)Nc1c(I)cc(I)c(C(=O)O)c1I`, in experiment [1], the efficacy was -16.9%. The result in experiment [2], in experiment [3] and in experiment [4] was inactive.

Turning to `CC(C)NNC(=O)c1ccncc1`, in experiment [1], the efficacy is -20.5%. The outcome in experiment [2], in experiment [3] and in experiment [4] was inactive.

Regarding `CN(C)CCOC(=O)C(c1ccccc1)C1(O)CCCC1` (stereo unspecified), the efficacy in experiment [1] was 15.2%. Further, the outcome in experiment [2], in experiment [3] and in experiment [4] was inactive.

`Cc1c(NC(C)C)c(=O)n(-c2ccccc2)n1C`: in experiment [1], the efficacy is -14.1%. In addition, the result in experiment [2], in experiment [3] and in experiment [4] was inactive.

Turning to `NCc1ccc(S(N)(=O)=O)cc1`, in experiment [1], the efficacy was -17.9%. Also, the outcome in experiment [2], in experiment [3] and in experiment [4] was inactive.

Turning to `Cc1nc([N+](=O)[O-])cn1-c1ccc([N+](=O)[O-])cc1`, the efficacy in experiment [1] was -13.8%. In addition, the result in experiment [2], in experiment [3] and in experiment [4] was inactive.

Take `Nc1ccc(S(=O)(=O)NC(=O)c2ccccc2)cc1`: the efficacy in experiment [1] was -38.1%. The outcome in experiment [2], in experiment [3] and in experiment [4] was inactive.

For the compound `O=C(CN1CCNCC1)NC1CCCCC1`, the efficacy in experiment [1] was 48.3%. The result in experiment [2] and in experiment [3] was inactive. Moreover, the AC50 in experiment [4] is 35.5 µM (active).

With `NC(=O)c1ncn([C@@H]2O[C@H](CO)[C@@H](O)[C@H]2O)c1O`, the efficacy in experiment [1] is -21.3%. The outcome in experiment [2], in experiment [3] and in experiment [4] was inactive.

For the compound `C=CCN1C[C@H](C)N([C@H](c2ccc(C(=O)N(CC)CC)cc2)c2cccc(OC)c2)C[C@H]1C`, the efficacy in experiment [1] is -18.5%. In addition, the outcome in experiment [2], in experiment [3] and in experiment [4] was inactive.

As for `C[N+](C)(C)CCCCCC[N+](C)(C)C`, the efficacy in experiment [1] was -15%. Besides, the outcome in experiment [2], in experiment [3] and in experiment [4] was inactive.

With `CC(C)CCCC(C)NCCC(C)C` (stereo unspecified), in experiment [1], the efficacy was -17.9%. Further, the result in experiment [2], in experiment [3] and in experiment [4] was inactive.

On to `Cc1c(F)c(N2CCNC(C)C2)cc2c1c(=O)c(C(=O)O)cn2C1CC1` (stereo unspecified), for which the efficacy in experiment [1] is -15%. Moreover, the outcome in experiment [2], in experiment [3] and in experiment [4] was inactive.

As for `CC(=O)c1cc2ccccc2s1`, in experiment [1], the efficacy is -31.8%. The result in experiment [2], in experiment [3] and in experiment [4] was inactive.

For `NS(=O)(=O)c1cc2c(cc1Cl)NC(CC1CCCC1)NS2(=O)=O` (stereo unspecified), in experiment [1], the efficacy was 19%. Besides, the outcome in experiment [2], in experiment [3] and in experiment [4] was inactive.

With `O=c1[nH]c2ccccc2n1C1CCNCC1`, in experiment [1], the efficacy was -18%. Further, the outcome in experiment [2], in experiment [3] and in experiment [4] was inactive.

On to `NCCNCCNCCNCCN`, for which the efficacy in experiment [1] was -17.9%. Also, the outcome in experiment [2], in experiment [3] and in experiment [4] was inactive.

Consider `CCn1nc(C(=O)O)c(=O)c2cc3c(cc21)OCO3`, for which the efficacy in experiment [1] is 37.2%. The outcome in experiment [2], in experiment [3] and in experiment [4] was inactive.

For the compound `Cc1ccccc1OCC(O)CO` (stereo unspecified), the efficacy in experiment [1] is 25.5%. Also, the result in experiment [2], in experiment [3] and in experiment [4] was inactive.

In the case of `CCN(CC)C(=O)c1ccc(O)c(OC)c1`, the efficacy in experiment [1] was 13.1%. Further, the outcome in experiment [2], in experiment [3] and in experiment [4] was inactive.

As for `CN(C)CCOC(=O)COc1ccc(Cl)cc1`, the efficacy in experiment [1] is 14.4%. Moreover, the result in experiment [2], in experiment [3] and in experiment [4] was inactive.

For the compound `Cc1nc(-c2ccc(Cl)cc2)oc1COC(C)(C)C(=O)O`, the efficacy in experiment [1] is -18.2%. In addition, the outcome in experiment [2], in experiment [3] and in experiment [4] was inactive.

Take `O=[N+]([O-])c1ccc(/C=N\O)o1`: the efficacy in experiment [1] was 8.52%. Besides, the outcome in experiment [2], in experiment [3] and in experiment [4] was inactive.

In the case of `COc1cc2c3cc1Oc1cc(ccc1O)C[C@@H]1c4c(cc(OC)c(O)c4Oc4ccc(cc4)C[C@@H]3N(C)CC2)CC[N+]1(C)C`, the efficacy in experiment [1] was -16.5%. Besides, the result in experiment [2], in experiment [3] and in experiment [4] was inactive.

With `CCN1CCC[C@H]1CNC(=O)c1c(OC)ccc(Br)c1OC`, in experiment [1], the efficacy is -13.7%. In addition, the outcome in experiment [2], in experiment [3] and in experiment [4] was inactive.

Take `O=C(NC(Cc1cc(=O)[nH]c2ccccc12)C(=O)O)c1ccc(Cl)cc1` (stereo unspecified): in experiment [1], the efficacy was -33.1%. Besides, the result in experiment [2], in experiment [3] and in experiment [4] was inactive.

With `Cc1ccsc1/C=C/C1=NCCCN1C`, the efficacy in experiment [1] is -24.4%. For the same compound, the result in experiment [2], in experiment [3] and in experiment [4] was inactive.

As to `Nc1ccc(C(=O)O)cc1`, in experiment [1], the efficacy is -10.9%. The result in experiment [2], in experiment [3] and in experiment [4] was inactive.

Regarding `Cc1ccnc(NS(=O)(=O)c2ccc(N)cc2)n1`, the efficacy in experiment [1] is -24.3%. For the same compound, the result in experiment [2], in experiment [3] and in experiment [4] was inactive.

For the compound `COCCOCC(OC)OC`, the efficacy in experiment [1] was 16.2%. In addition, the outcome in experiment [2], in experiment [3] and in experiment [4] was inactive.

For the compound `O=c1[nH]c(=O)n([C@H]2CCCO2)cc1F`, the efficacy in experiment [1] is -34.9%. Further, the result in experiment [2], in experiment [3] and in experiment [4] was inactive.

On to `CC(C(=O)O)c1ccc(C(=O)c2ccccc2)s1` (stereo unspecified), for which, in experiment [1], the efficacy is -17.9%. Moreover, the result in experiment [2], in experiment [3] and in experiment [4] was inactive.

`CC(N)CCCC(C)(C)O` (stereo unspecified): the efficacy in experiment [1] is -22.7%. The result in experiment [2], in experiment [3] and in experiment [4] was inactive.
